Measurements from PubChem BioAssay AID1030 (National Center for Advancing Translational Sciences (NCATS), 2008).
Among all 220,000 compounds or so, about 16,000 (7.3%) were called active. About 25% were inconclusive and are not listed. The sample holds actives, similar compounds and a random draw of the others, so the mix is not that of the screen. A number with no mark means an inactive call. Calls follow the shape of the dose curve; as a rule, active = well fitted inhibition curve with a large enough effect (not every such curve was filed as active); inconclusive = small, poorly fitted or top-dose-only effect, or another doubt; inactive = no such curve, though single readings can be large or run the other way.

target: Aldehyde dehydrogenase 1A1 (Homo sapiens) (UniProt P00352); test: qHTS Assay for Inhibitors of Aldehyde Dehydrogenase 1 (ALDH1A1); conditions: Purified ALDH1A1, NADH fluorescence, propionaldehyde substrate; series mostly up to 75.3 µM; activity, negative = inhibition: at the top concentration;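 as to activity, negative = inhibition: plate controls were no enzyme wells and a reference inhibitor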
Sequence (P00352 whole entry, looked up): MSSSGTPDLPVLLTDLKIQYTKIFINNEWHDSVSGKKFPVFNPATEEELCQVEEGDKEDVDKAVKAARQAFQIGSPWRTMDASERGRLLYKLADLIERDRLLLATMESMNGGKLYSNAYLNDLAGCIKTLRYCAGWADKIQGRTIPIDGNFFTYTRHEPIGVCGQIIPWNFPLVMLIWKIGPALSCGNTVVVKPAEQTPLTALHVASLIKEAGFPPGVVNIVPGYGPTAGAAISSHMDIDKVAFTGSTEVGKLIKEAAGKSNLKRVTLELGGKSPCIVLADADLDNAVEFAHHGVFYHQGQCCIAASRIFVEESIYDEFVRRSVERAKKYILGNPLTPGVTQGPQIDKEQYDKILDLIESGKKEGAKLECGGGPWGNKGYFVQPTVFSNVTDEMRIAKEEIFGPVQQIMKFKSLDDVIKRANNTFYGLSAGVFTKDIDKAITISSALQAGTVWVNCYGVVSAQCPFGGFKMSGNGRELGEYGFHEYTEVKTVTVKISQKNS
Potency is read from the fitted curve at half-maximal effect.

Row | Structure (SMILES) | activity, negative = inhibition | Potency
1 | CCN(CC)S(=O)(=O)c1ccc(C)c(NC(=O)COc2ccc(Br)cc2Cl)c1 | 0.658% | –
2 | COCCn1c(N)c(N(Cc2ccccc2)C(=O)C2CCCCC2)c(=O)[nH]c1=O | 6.29% | –
3 | CCOc1cccc(-c2nn3c(-c4ccccn4)nnc3s2)c1 | 3.69% | –
4 | O=C(CSc1ccc([N+](=O)[O-])cn1)Nc1ccc(N2CCOCC2)c(Cl)c1 | – | 22.4 µM (active)
5 | O=C(c1ccc(Cl)cc1)c1ccc(OCC(O)CN2CCCCC2)cc1 (stereo not drawn) | 7.65% | –
6 | CN(C)c1ccc(C2Nc3ccccc3C(=O)N2NS(=O)(=O)c2ccccc2)cc1 (stereo not drawn) | – | 25.1 µM (active)
7 | C=CCNc1scc(-c2ccccc2)[n+]1CC=C | 6.41% | –
8 | COc1ccc(OCC(=O)NNC(=O)c2cccc(C)c2)cc1 | -4.62% | –
9 | C/C(Nc1ccc2oc(=O)ccc2c1)=C1/C(=O)CC2[C@@H]1C2(C)C (stereo partly drawn) | – | 3.98 µM (active)
10 | O=C(Nc1nc(-c2ccncc2)cs1)C1COc2ccccc2O1 (stereo not drawn) | – | 3.55 µM (active)
11 | O=C(COC(=O)c1ccc2c(c1)OCCO2)NCc1ccccc1 | 2.29% | –
12 | CNC(=O)c1ccc(NC(=O)c2cccc(C(F)(F)F)c2)cc1 | 2.1% | –
13 | CCOC(=O)c1c(Cc2ccc(Cl)cc2)c[nH]c1C | -2.42% | –
14 | CC(=O)N(CN1C(=O)C2C3C=CC(C3)C2C1=O)c1cccc(Cl)c1 (stereo not drawn) | 0.697% | –
15 | COc1cccc(C(O)Cc2nc3ccccc3n2C)c1OC (stereo not drawn) | 3.05% | –
16 | CCOC(=O)N1CCN(C(=O)CN(c2ccc(C)c(C)c2)S(=O)(=O)c2ccccc2)CC1 | 1.51% | –
17 | CCOC(=O)c1c(NC(=O)CSc2nnc(Cc3csc(N)n3)n2C)sc(C)c1C | – | 7.94 µM (active)
18 | O=C(CCCCn1c(=O)[nH]c2ccccc2c1=O)NCc1ccc2c(c1)OCO2 | 7.65% | –
19 | CC1(C)CC(=O)C(N=Nc2ccc(S(=O)(=O)N3CCCCCC3)cc2)=C(O)C1 | – | 2.51 µM (active)
20 | COn1c(-c2ccc(Cl)cc2Cl)nc2ncccc21 | 15.4% | –
21 | CCCOC(=O)c1[nH]c2c(c1C)C(=O)CC(c1cc(OC)c(OC)c(OC)c1)C2 (stereo not drawn) | – | 0.355 µM (active)
22 | CCN=c1sc(C(=O)Nc2ccccc2)c(C)n1CC | -2.58% | –
23 | COCCNC(=O)CCCn1c(=O)c2ccccc2n(Cc2cccc([N+](=O)[O-])c2)c1=O | 25.2% | –
24 | Cc1cccc(NC(=O)CSc2nc3[nH]ncc3c(=O)[nH]2)c1 | 6.36% | –
25 | COc1cc(NC(=O)c2cccs2)ccc1NC(=O)c1ccccc1Cl | -13.3% | –
26 | O=[N+]([O-])c1cccc(/C([O-])=C(/C(=S)Nc2ccccc2F)[n+]2ccccc2)c1 | – | 22.4 µM (active)

Row | Structure (SMILES) | activity, negative = inhibition | Potency
27 | Cc1ccc(C)c(NC(=O)CCC(=O)N/N=C2/CC(=O)CC(C)(C)C2)c1 | -0.74% | –
28 | CC(=O)OC1C([N+]2(C)CCCCC2)C[C@H]2C3CC[C@H]4C[C@H](OC(C)=O)C([N+]5(C)CCCCC5)CC4(C)C3CCC12C (stereo partly drawn) | -0.578% | –
29 | COc1ccc(OCC(=O)OCC(=O)Nc2ccc(S(=O)(=O)N3CCCCC3)cc2)cc1 | – | 10 µM (active)
30 | Cc1cc(C)c(NC(=O)c2oc3ccccc3c2COc2ccccc2)c(C)c1 | 11.3% | –
31 | Cc1cc(C)n(Cc2cnc(N3CCOCC3)s2)n1 | 1.49% | –
32 | Cc1sc2c(c1C)c(=O)n(-c1ccccc1)c(=O)n2CC(=O)NCC1CCCO1 (stereo not drawn) | -1.33% | –
33 | COc1cc(C)c(Cl)cc1S(=O)(=O)n1ccnc1 | 3.9% | –
34 | CCOc1ccc(N2CC(C(=O)NCCN3C(=O)S/C(=C\c4cccnc4)C3=O)CC2=O)cc1 (stereo not drawn) | -7.75% | –
35 | COc1ccc2nccc(C(=O)O)c2c1 | 9.43% [at 20.9 µM] | –
36 | c1c2c(cc3sc(N4CCCCC4)nc13)OCCO2 | – | 20 µM (active)
37 | COc1ccc2c(c1)O[C@@H](c1ccc3c(c1)OCO3)[C@H](OC(=O)NCc1ccco1)C2=O | -7.76% | –
38 | COc1ccc(/C=C(/CC(=O)Nc2ccc(C)cc2)c2nc3ccccc3s2)cc1 | -4.33% | –
39 | C=CCn1c(Oc2ccc(C(=O)OC)cc2)nc2c1c(=O)n(C)c(=O)n2C | 7.05% | –
40 | C=CCn1c(COc2ccccc2C)nnc1SCC(=O)O | -4.73% | –
41 | CCc1ccccc1NC(=O)CN(c1ccc(OC)cc1OC)S(=O)(=O)c1ccccc1[N+](=O)[O-] | -5.19% | –
42 | Cc1nc(C)c(-c2csc(NCCc3ccccc3)n2)s1 | -6.61% | –
43 | O=C(Cc1ccccc1)NNC(=O)C1CCN(c2ncccn2)CC1 | -4.45% | –
44 | COc1ccc(-c2[nH]nc3c2C(c2ccncc2)C(C#N)=C(N)O3)cc1 (stereo not drawn) | -6.31% | –
45 | Cc1ccc(Nc2c3c(nc4ccccc24)CCC3)cc1 | 0.124% | –
46 | Cc1cc(F)ccc1S(=O)(=O)Nc1ncnc2scc(-c3ccc(F)cc3)c12 | 5.01% | –
47 | O=C(/C=C/c1cccc([N+](=O)[O-])c1)NCCSCc1ccco1 | – | 20 µM (active)
48 | O=C(CN1CCSCC1)N/N=C/c1ccc(F)cc1F | – | 31.6 µM (active)
49 | CCCN(CC(=O)Nc1ccccc1C)C(=O)c1cc(=O)[nH]c2ccccc12 | -3.3% | –
50 | CCOC(=O)Cn1c(=O)oc2cc(S(=O)(=O)NCC3CCCO3)ccc21 (stereo not drawn) | 1.27% | –
51 | CCSc1sc(CC)cc1C=O | 16.6% | –
52 | COc1ccc(S(=O)(=O)N2CCCCCC2)cc1C(=O)OCC(=O)Nc1cc(C)on1 | 31.2% | –

Row | Structure (SMILES) | activity, negative = inhibition | Potency
53 | Cc1cccc(NC(=O)Nc2nnc(-c3ccccc3)o2)c1 | 6.3% | –
54 | CCOC(=O)Cc1ncccc1C(=O)Nc1ccc(OC(F)(F)F)cc1 | 0.304% | –
55 | CCOC(=O)CN(C)S(=O)(=O)c1ccc(-c2cc(C(=O)OC)sc2C(F)(F)F)cc1 | – | 5.97 µM (active)
56 | CC1CCC2(CC1)NC(=O)N(Cc1nnc(-c3cccs3)o1)C2=O (stereo not drawn) | -3.25% | –
57 | COc1ccc(C(=O)OCC(=O)NCC2CCCCC2)cc1S(=O)(=O)N1CCCc2ccccc21 | – | 20 µM (active)
58 | c1ccc2nc(C3=NCCN3)cnc2c1 | -9.53% | –
59 | COc1ccccc1C(=O)NN1C(=O)C2C3C=CC(O3)C2C1=O (stereo not drawn) | – | 20 µM (active)
60 | COc1ccc(-c2nc(N)sc2C2(O)C(=O)Nc3c(Br)cc(F)cc32)cc1OC (stereo not drawn) | – | 11.2 µM (active)
61 | Cc1cc(C)n(CC(=O)Nc2ccc([N+](=O)[O-])cc2)n1 | 9.88% | –
62 | COC(=O)c1cc(NC(=O)CN2CCN(C(C)=O)CC2)cc(C(=O)OC)c1 | 9.25% | –
63 | Cc1cc(=O)oc(C)c1C(=O)NCCN(C)Cc1ccccc1 | -12% | –
64 | O=C1CC(N2CCN(c3ccc(F)cc3)CC2)C(=O)N1c1ccccc1 (stereo not drawn) | -3.2% | –
65 | CN(C)c1nc(N)nc(Cn2nnc(-c3ccc(C(F)(F)F)cc3)n2)n1 | 6.45% | –
66 | CCc1nnc(NS(=O)(=O)c2ccc(N=Cc3c(C)[nH]n(-c4ccc(C)cc4)c3=O)cc2)s1 | -7.49% | –
67 | COC1(C2=NCCN2)COc2ccccc2O1 (stereo not drawn) | 0.458% | –
68 | Cc1cccc(NC(=O)CSc2nc3c(c(=O)[nH]2)CCCC3)c1C | -4.24% | –
69 | CCCN(CCC)CCCNC(=O)CNC(=O)c1nn(-c2ccc(OC)cc2)c(=O)c2ccccc12 | -5.06% | –
70 | Cc1ccc(C2NC(C(=O)O)CS2)cc1 (stereo not drawn) | -0.706% | –
71 | CCNS(=O)(=O)c1ccc(NC(=O)Nc2cccc(OC)c2)cc1 | -8.67% | –
72 | CCN1C(=O)N[C@@H](CCc2ccccc2)C(C(=O)OC)=C1C | 5.7% [at 13.5 µM] | –
73 | Cc1cc(/C=N/NC(N)=O)c(C)n1C1CCCCC1 | -3.75% | –
74 | CCn1c(O)c(N=NC(=O)c2cccc(S(=O)(=O)N3CCCCC3)c2)c2ccccc21 | -4.06% | –
75 | O=C1OCC2=C1C(c1ccccc1)CC(=O)N2c1cccc(F)c1 (stereo not drawn) | 2.06% | –
76 | CCOc1ccc(-c2nnn(CC(=O)N3CCN(c4ccc(OC)cc4)CC3)n2)cc1OCC | 2.88% | –
77 | COc1cc(OC)cc(-c2nnc(N(C)C(=O)c3ccncc3)s2)c1 | – | inactive
78 | CC(C)(C)NC(=O)NC(=O)COC(=O)Cc1c(F)cccc1Cl | 0.773% | –

Row | Structure (SMILES) | activity, negative = inhibition | Potency
79 | O=C(Nc1cccc2cccnc12)c1cccc(N2C(=O)CCC2=O)c1 | -7.93% | –
80 | COc1ccc(NC(=S)NCCNC(C)=O)cc1 | 4.48% | –
81 | O=C(CSc1nnc2ccccn12)c1ccccc1 | – | 10 µM (active)
82 | CC(=O)c1c(C)[nH]c(C(=O)Nc2cc(S(=O)(=O)N(C)C)ccc2C)c1C | -7.28% | –
83 | CC(C)(C)N(CC#CCC(O)(c1ccccc1)C1CCCC1)CCO (stereo not drawn) | 1.5% | –
84 | COc1ccccc1CNC(=O)C1Cc2ccccc2C(=O)O1 (stereo not drawn) | -2.15% | –
85 | COc1ccccc1NC(=O)COC(=O)Cc1ccc(S(=O)(=O)N2CCCCC2)s1 | -5.93% | –
86 | Cn1c(=O)c2c(nc(OCc3cccnc3)n2Cc2ccccc2)n(C)c1=O | – | 10 µM (active)
87 | COc1ccccc1-c1nc(SC)n[nH]1 | 2.27% | –
88 | CC(Sc1nnc2c(n1)C1CCC2(C)C1(C)C)C(=O)Nc1ccccc1 (stereo not drawn) | -8.04% | –
89 | CCCC1(C(=O)OC)NC(c2ccco2)C2C(=O)N(C)C(=O)C21 (stereo not drawn) | -4.96% | –
90 | Oc1c(C(c2ccccn2)N2CCOCC2)ccc2cccnc12 (stereo not drawn) | 3.47% | –
91 | O=C(Nc1ccccc1N1CCN(c2ccccc2)CC1)c1cccc(F)c1 | -8.56% | –
92 | Cc1nc2ccccc2c2oc(C(=O)NCC3CCCO3)cc12 (stereo not drawn) | – | 14.1 µM (active)
93 | O=C(Nc1cccc(CCc2ccccn2)c1)c1ccc(Cl)cc1 | -0.24% | –
94 | CCOc1ccc(N=Cc2c(O)n(-c3cccc(C)n3)c(=O)c3ccccc23)cc1 | -2.85% | –
95 | COc1ccc(NC(=O)Cn2c(-c3ccc(OC)cc3)cn(-c3ccc(C)cc3)c2=O)cc1 | – | 15.8 µM (active)
96 | C=CCN1C(=O)C(O)(CC(=O)c2ccc(Cl)cc2)c2ccccc21 (stereo not drawn) | – | 0.447 µM (active)
97 | CCOC(=O)/C=c1\s/c(=C\c2ccc(C#N)cc2)c(=O)n1CC(=O)Nc1cccc(C)c1C | 1.24% | –
98 | O=C(/C=C/c1ccc(F)cc1)NCCNC(=O)/C=C/c1ccc(F)cc1 | 10.5% | –
99 | Cc1ccc(Oc2ccc3c(c2)C(=O)N(c2cccc4cccnc24)C3=O)cc1 | – | 11.2 µM (active)
100 | CO/N=C(\N)c1ccc([N+](=O)[O-])cc1 | 2.88% | –
101 | Cc1cc([N+](=O)[O-])nn1Cc1ccc(F)cc1 | -5.09% | –
102 | Cc1ccc(-c2cc(=O)c3ccc(F)cc3[nH]2)cc1 | 8.38% | –
103 | O=C(NCc1ccco1)c1nn2cccnc2c1Cl | -8.83% | –
